High-throughput results deposited in PubChem BioAssay by National Center for Advancing Translational Sciences (NCATS).
Most compounds without a hit are left out; they make up all but 10% or so of the library.
KB-V1 MDR tox: qHTS assay for MDR1-selective chemotherapeutics: Primary screen using the drug-selected MDR subline cells KB-V1. KB-V1 MDR cells viability, CellTiter-Glo, 72 h. Potency, µM (doses to about 46.1 µM), hits mostly cytotoxic. 3.4% of 400,000 active. AID 1347076, 2019; further: on the % scale 0 is the no-effect control and ±100 the full control effect; nearly all actives have a fitted effect of over 60% in size
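Following 72 h at 37 degrees C with compound, KB-V1 cell viability was read by CellTiter-Glo luminescence, medium being phenol-red-free DMEM plus 10% FBS; concentration-response parameters came from normalized, curve-fitted qHTS data.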
MCF10A rereplic: A quantitative high throughput screen for small molecules that induce DNA re-replication in MCF 10a normal breast cells | MCF 10A DNA re-replication, Hoechst nuclear intensity, 48 h | 2.9% of 350,000 active | Potency, µM (titrated, usually from 46.1 µM), without a hit: at the top dose activity, positive = re-replication, hits mostly activators; further: % of control where 0% means no effect; nearly all actives have a fitted effect of over 50% in size
VP16 counter: VP16 counterscreen qHTS for inhibitors of ROR gamma transcriptional activity; Drosophila S2 Gal4-VP16 UAS-luciferase, luminescence, 20 h; Potency, µM (titrated, usually from 53.6 µM), without a hit: at the top dose activity, negative = inhibition, hits mostly inhibitors; 3.5% of 310,000 active; AID 2546, 2010;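 further: Gal4-VP16 expression switched on by copper sulfate through the metallothionein promoter; on the % scale 0 is the no-effect control and ±100 the full control effect; nearly all actives have a fitted effect of over 50% in size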
SW480 rereplic: A quantitative high throughput screen for small molecules that induce DNA re-replication in SW480 colon adenocarcinoma cells; 1.8% of 340,000 active; SW480 DNA re-replication, Hoechst DNA content imaging, 48 h; Potency, µM (top dose mostly 46.1 µM), for the others: at the highest dose re-replication activation, most hits filed as activators; further: % of control where 0% means no effect; nearly all actives have a fitted effect of over 55% in size
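Hoechst fluorescence of nuclei (405 nm excitation, 500-530 nm emission) measured by plate-scanning imager after 48 hr compound exposure at 37 C; re-replication scored as increased number of nuclei with elevated intensity.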
RORg inh: qHTS for inhibitors of ROR gamma transcriptional activity; Nuclear receptor ROR-gamma (Mus musculus), P51450; 5.4% of 310,000 active; AID 2551, 2010; Potency, µM (series often up to 53.6 µM), without a hit: top-dose activity change, negative = inhibition, most hits filed as inhibitors; Drosophila S2 Gal4-RORgamma UAS-luciferase reporter, 20 h; further: on the % scale 0 is the no-effect control and ±100 the full control effect; nearly all actives have a fitted effect of over 60% in size
Target sequence (P51450 whole entry, looked up, the tested form may be a part): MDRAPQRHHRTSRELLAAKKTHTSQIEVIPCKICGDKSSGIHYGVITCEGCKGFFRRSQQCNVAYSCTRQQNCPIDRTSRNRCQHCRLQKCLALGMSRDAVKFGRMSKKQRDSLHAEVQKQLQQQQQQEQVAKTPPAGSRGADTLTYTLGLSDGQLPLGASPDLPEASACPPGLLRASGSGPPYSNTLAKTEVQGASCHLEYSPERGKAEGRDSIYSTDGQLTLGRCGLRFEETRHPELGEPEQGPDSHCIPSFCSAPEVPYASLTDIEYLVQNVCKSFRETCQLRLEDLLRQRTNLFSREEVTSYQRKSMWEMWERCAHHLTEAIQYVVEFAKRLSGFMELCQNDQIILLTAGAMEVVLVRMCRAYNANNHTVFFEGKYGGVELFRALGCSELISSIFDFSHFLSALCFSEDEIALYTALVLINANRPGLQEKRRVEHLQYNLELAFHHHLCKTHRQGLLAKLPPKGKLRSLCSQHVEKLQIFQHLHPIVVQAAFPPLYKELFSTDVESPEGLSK
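In this cell-based reporter format, copper sulfate (700 uM final) drives Gal4–ROR gamma fusion expression from a metallothionein promoter in Drosophila Schneider cells; compounds preincubated 1 hr, reporter read after 20 hr at ambient temperature.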
KB-3-1 tox: qHTS assay for MDR1-selective chemotherapeutics: Primary screen using the parental adenocarcinoma cell KB-3-1; KB-3-1 viability, CellTiter-Glo ATP luminescence, 72 h; 1.4% of 400,000 active; Potency, µM (titrated, usually from 46.1 µM), actives largely listed as cytotoxic; AID 1347075, 2019; further: on the % scale 0 is the no-effect control and ±100 the full control effect; nearly all actives have a fitted effect of over 60% in size
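KB-3-1 parental drug-naive adenocarcinoma cells in DMEM/10% FBS, incubated 72 h at 37 C with pin-transferred compounds across a concentration series. Viability by CellTiter-Glo luminescence; concentration-response curves fitted after normalization.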
Starred values were filed as active, the others as inactive; i = inactive; ? = inconclusive; / = no result shown; [ ] = remark or other dose. The call rests on the fitted dose curve; in most records, active means well fitted curve in the direction sought with a large enough effect; inconclusive means small, poorly fitted or top-dose-only effect, or another doubt; inactive means no such curve, though single readings can be large; an effect the other way counts as inactive or inconclusive. Potency means the concentration at half of the fitted maximal effect.

SMILES	KB-V1 MDR tox	MCF10A rereplic	VP16 counter	SW480 rereplic	RORg inh	KB-3-1 tox
COC(=O)c1[nH]c2ccc(F)cc2c1NS(=O)(=O)c1ccc(F)c(C)c1	16µM*	?	-1%	-107%	-3%	?
CCn1cc2nc(SCC(=O)Nc3ccc(OC)cc3OC)n(Cc3ccc(OC)cc3)c(=O)c2n1	?	3.3µM*	-6%	7.3µM*	5%	?
COC(=O)C1=C(C)N(Cc2ccccc2)[C@]23O[C@](C(=O)OC)(C(=O)N2C1c1ccccc1)C(C(=O)OC)=C3C(=O)OC (some centres undefined)	/	/	-5%[10 µM]	/	15%[10 µM]	/
COCCNC(=S)N1CCC2CC1c1c(Cl)cccc12 (centres undefined)	i	/	/	/	/	i
Brc1ccccc1/C=N/Nc1ccccn1	i	4%	-2%	-16%	?	i
COc1cc(/C=C2/NC(=O)N(Cc3ccccc3F)C2=O)cc(OC)c1OC	0.18µM*	4%	-13%	-11%	29%	i
O=C1Nc2ccc(Br)cc2C1=C1CCCCC1	?	18µM*	-8%	?	-16%	i
COc1ccc(N2CCN(C(=O)c3c(-c4ccccc4)noc3C)CC2)cc1	i	-2%	6%	-2%	?	i
CCOC(=O)c1csc(NC(=O)c2ccccc2)n1	i	-2%	-3%	1%	?	i
Cc1cc(C)c2c(=O)cc(C(=O)Nc3sc4c(c3C#N)CCCC4)oc2c1	i	/	/	/	/	i
C/C(=N\NC(=S)NC1CCCCC1)c1cccc(Br)c1	i	?	1µM*	-3%	2.2µM*	i
OB(O)c1ccc(Br)cc1	i	/	0%	/	0%	i
C[C@H]1CN([C@@H](C)CO)C(=O)CCCn2nncc2CO[C@H]1CN(C)C(=O)Nc1cccc(Oc2ccccn2)c1	i	/	/	/	/	i
COc1cccc(-c2noc(C3CCCN(S(=O)(=O)c4cccc(Cl)c4C)C3)n2)c1 (centres undefined)	15µM*	25%	2%	3%	-22%	i
COc1ccc(Cl)cc1NC(=O)CN(C)C(=O)Cc1ccc(-c2ccccc2)cc1	i	15%	/	-14%	/	i
CCOC(=O)c1sc(NC(=O)c2cc3ccccc3o2)nc1C	i	13%	?	-3%	4µM*	i
COc1ccc(N2CCN(C(CNC(=O)c3c(F)cccc3F)c3ccc4c(c3)OCO4)CC2)cc1 (centres undefined)	i	/	/	/	/	i
Cc1cc(C(=O)O)ccc1-c1ccc(/C=C2\NC(=O)N(Cc3ccccc3Cl)C2=O)o1	i	2.3µM*	-19%	?	9%	i
COc1cccc(S(=O)(=O)N(C)C[C@@H]2OCc3cn(nn3)CCCC(=O)N([C@@H](C)CO)C[C@H]2C)c1	i	/	/	/	/	i
N#Cc1c(-c2ccccc2Cl)c2c([nH]c1=O)-c1ccccc1OC2	i	4.1µM*	-1%	18µM*	-17%	i
O=C(Nc1ccc(S(=O)(=O)Nc2nccs2)cc1)c1cccc(N2C(=O)c3ccccc3C2=O)c1	i	-2%	-5%	-10%	31%	i
CCCN(CC(=O)Nc1cc(C)on1)CC(=O)Nc1ccc(F)c(F)c1F	4.6µM*	4%	/	0%	/	i
C/C(CCC(C)C)=N\NC(=S)Nc1cc(S(=O)(=O)N2CCOCC2)ccc1N1CCOCC1	?	-13%	?	0%	11µM*	i
CC(=O)c1cccc(OCC(=O)Nc2cccc(C(=O)Nc3c(C)n(C)n(-c4ccccc4)c3=O)c2)c1	i	15%	/	-6%	/	i
COc1cc([N+](=O)[O-])ccc1NC(=O)N1CCC2(CC1)Nc1ccccc1-n1cccc12	i	/	/	/	/	i
SMILES	KB-V1 MDR tox	MCF10A rereplic	VP16 counter	SW480 rereplic	RORg inh	KB-3-1 tox
Nc1sc(-c2ccccc2)cc1C(=O)N1CCN(c2ccccc2)CC1	i	/	/	/	/	i
CCOC(=O)c1c(NC(=O)COc2cccc(C)c2C)sc2c1CCC(CC)C2 (centres undefined)	i	/	/	/	/	i
CC(C)n1c(CN(C)Cc2ccccc2)nc2c1c(=O)n(C)c(=O)n2C	?	?	1.3µM*	-5%	?	i
Cc1cc(O)c(C(C[N+](=O)[O-])c2ccc(Cl)cc2)c(=O)o1 (centres undefined)	i	-7%	-12%	12%	-4%	i
Cc1ccc(N=Nc2c(N)[nH]n3c(=O)cc(C)nc23)cc1	23µM*	?	-24%	-15%	10µM*	18µM*
Cc1cccc(C)c1NC(=O)c1cc(S(=O)(=O)N2CCc3ccccc3C2)ccc1F	i	/	/	/	/	i
O=C1C(=O)N(Cc2cccnc2)C(c2ccccn2)/C1=C(/O)c1ccccc1 (centres undefined)	i	3%	-3%	2%	0.45µM*	i
CCOC(=O)N/N=C\c1ccc(-c2cc(Cl)ccc2Cl)o1	i	?	-19%	-17%	22%	i
Cc1cccc(NC(=O)CSc2nc3ccc(NC(=O)COc4ccc(Cl)cc4)cc3s2)c1	i	/	/	/	/	?
Cc1nncn1-c1ccc(C(=O)Nc2cc(F)ccc2F)cc1	i	/	/	/	/	i
CCCCCCc1cc2cc(C(=O)Nc3ccccc3)c(=O)oc2cc1O	2.3µM*	?	4.5µM*	2.1µM*	?	i
COc1cc2c3nnc(-c4ccc(F)cc4)c-3cn(Cc3ccc(F)cc3)c2cc1OC	i	18µM*	5%	?	?	?
CCOC(=O)C1=C(C)N(C)C(=S)NC1c1cc(OC)ccc1OC (centres undefined)	?	3%	?	-3%	14µM*	i
CNC(=O)NC(=O)CSc1nc2cc(C(=O)OC)ccc2c(=O)n1-c1ccccc1	i	?	22µM*	-4%	-44%	i
CCOCCn1ccc2c(OCC(=O)Nc3ccc(OC(F)(F)F)cc3)cccc2c1=O	i	/	/	/	/	i
N#C/C(=C\c1ccc(N2CCOCC2)o1)c1nc2ccccc2[nH]1	i	3%	0%	-2%	16µM*	i
CCN(CC)c1ccc(C(=S)NC2CCCCC2)cc1	?	?	14µM*	?	8.9µM*	?
CCOC(=O)c1c(NC(C)=O)sc(/C(C)=N/Nc2ccc(C(=O)O)cc2)c1C	i	?	?	-2%	11µM*	i
Fc1ccc(Oc2nc(-c3ccccn3)nc3ccccc23)cc1	?	?	2.5µM*	63%	0.71µM*	i
COc1ccc2ncnc(NCC3CCCO3)c2c1-c1ccc2c(c1)OCO2 (centres undefined)	i	/	/	/	/	i
O=c1c2c(-c3cccs3)csc2ncn1-c1ccc(Br)cc1	?	7%	-13%	-3%	9%	i
Cc1cc(C)n(C(C[N+](=O)[O-])c2ccc(Cl)cc2)n1 (centres undefined)	?	15µM*	-1%	?	16%	?
CC(C)OC(=O)CSc1ncnc2c1cnn2Cc1ccccc1	i	0%	4%	-7%	1%[10 µM]	i
O=C(NC(=S)NC1C2CC3CC(C2)CC1C3)c1ccccc1 (centres undefined)	i	?	1.8µM*	21%	1.6µM*	i
